The nature of experiment [1]: APR_HepG2_CellCycleArrest_24hr: Apredica 24-hour HepG2 Assay for Cell Cycle Arrest (AID 2282905).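 Note: cell cycle arrest scored as ratio of 2N to 4N nuclear DNA content.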 To be noted: imaging, actives raise or lower the signal. The gist of the method: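 Cell cycle arrest is scored from nuclear DNA content measured by high-content imaging of Hoechst 33342-stained HepG2 cells following 24-hour treatment at ten concentrations up to 200 uM, with DMSO as baseline.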

The nature of experiment [2]: APR_HepG2_NuclearSize_24hr: Apredica 24-hour HepG2 Assay for Nuclear Size (AID 2282907). The settings on record: high-content imaging, actives raise or lower the signal. The gist of the method: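 Compounds in DMSO (final 0.5%) were added to human HepG2 hepatoma cells at ten concentrations up to 200 uM for 24 hr. Fixed nuclei were stained with Hoechst 33342, and nuclear diameter was quantified from automated images.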

Experiment [3] can be described thus: APR_HepG2_CellLoss_24hr: Apredica 24-hour HepG2 Assay for Cell Loss (AID 2282908).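 For AC50: fit in both directions so a hit may be cell loss or gain.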 The settings on record: high-content imaging. The gist of the method: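 Cell number is quantified by fluorescence imaging of Hoechst 33342-stained nuclei following dosing at 0.39–200 uM in 0.5% DMSO. Curves are fitted in both directions from the DMSO baseline.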
Experiment [4] is described as follows: APR_HepG2_MicrotubuleCSK_24hr: Apredica 24-hour HepG2 Assay for Microtubule CSK Stabilty (AID 2282909). The settings on record: HepG2 microtubule cytoskeleton imaging, actives raise or lower the signal. A digest of the protocol: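 Steps: dose HepG2 for 24 h (0.39–200 uM, 0.5% DMSO); fix 30 min in 3.7% formaldehyde at room temperature; permeabilize; stain alpha-tubulin 60 min; image microtubule cytoskeleton at 20x. Signal change fitted in both directions relative to DMSO.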

The nature of experiment [5]: APR_HepG2_MitoticArrest_24hr: Apredica 24-hour HepG2 Assay for Mitotic Arrest (AID 2282910). To be noted: high-content imaging, actives raise or lower the signal. The gist of the method: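 Compounds are dosed onto HepG2 cells across ten concentrations up to 200 uM for 24 hr. Cells are then fixed in 3.7% formaldehyde, permeabilised, and labelled for phospho-histone H3 and nuclei; images are scored by cell cycle analysis and fitted bidirectionally relative to DMSO.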

Experiment [6] in a line: APR_HepG2_MitoMembPot_24hr: Apredica 24-hour HepG2 Assay for Mitochondrial Membrane Potential (AID 2282911). The settings on record: imaging, actives raise or lower the signal. The gist of the method: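 Human hepatoma HepG2 cultures received ten compound concentrations up to 200 uM for 24 hr. Membrane-potential dye signal, captured by automated fluorescence microscopy, was scored for gain or loss against DMSO controls.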

Experiment [7] can be described thus: APR_HepG2_MitoMass_24hr: Apredica 24-hour HepG2 Assay for Mitochondrial Mass (AID 2282912). The settings on record: high-content imaging, actives raise or lower the signal. A digest of the protocol:
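The liver line HepG2 was dosed in duplicate across a 0.39–200 uM series, with final DMSO held at 0.5% v/v, and harvested at 24 hr. High-content imaging measured mitochondrial dye staining.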

Experiment [8] in a line: APR_HepG2_p53Act_24hr: Apredica 24-hour HepG2 Assay for p53 Activation (AID 2282913).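 Note: p53 protein immunofluorescence averaged per cell in HepG2 with Hoechst nuclei.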 To be noted: high-content imaging, actives raise or lower the signal. The gist of the method: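 Automated fluorescence imaging quantifies p53 immunostaining in HepG2 cells after a 24 hr exposure (0.39–200 uM, duplicate, 0.5% DMSO). Nuclei are located by Hoechst 33342 staining.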
Experiment [9] can be described thus: APR_HepG2_CellCycleArrest_72hr: Apredica 72-hour HepG2 Assay for Cell Cycle Arrest (AID 2282914). To be noted: high-content imaging, actives raise or lower the signal. A digest of the protocol:
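Cell cycle arrest in HepG2 was scored from nuclear DNA content after 72 hr compound treatment (0.39–200 uM). Activity, either gain or loss, was fitted against the DMSO baseline.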

The nature of experiment [10]: APR_HepG2_CellLoss_72hr: Apredica 72-hour HepG2 Assay for Cell Loss (AID 2282915). To be noted: high-content imaging. A digest of the protocol: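 Cell number comes from Hoechst 33342-labelled nuclei, imaged at 20x after 3.7% formaldehyde fixation. Dosing was 0.39–200 uM, ten concentrations in duplicate, 0.5% DMSO final, for 72 h. Bidirectional fit relative to DMSO baseline.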

Experiment [11] can be described thus: APR_HepG2_P-H2AX_72hr: Apredica 72-hour HepG2 Assay for H2AX Phosphorylation (AID 2282916).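 Note: phospho-histone H2A.x immunostain intensity per cell marking DNA damage.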 To be noted: imaging, actives raise or lower the signal. A digest of the protocol:
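Following 72 hr treatment with 0.39–200 uM compound, HepG2 cells were formaldehyde-fixed, permeabilized and stained for phospho-H2A.x; signal was measured by high-content imaging and fitted bidirectionally against DMSO controls.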

A short description of experiment [12]: APR_HepG2_MitoMembPot_72hr: Apredica 72-hour HepG2 Assay for Mitochondrial Membrane Potential (AID 2282917). The settings on record: imaging, actives raise or lower the signal. A digest of the protocol:
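Membrane potential read by MitoTracker Red CMXRos (250 nM, 30 min, pre-fixation) fluorescence imaging of HepG2 after 72 hr exposure. Ten concentrations, 0.39–200 uM, duplicate wells, 0.5% DMSO; fitted in both directions against DMSO baseline.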

Experiment [13] can be described thus: APR_HepG2_MitoticArrest_72hr: Apredica 72-hour HepG2 Assay for Mitotic Arrest (AID 2282918). To be noted: high-content imaging, actives raise or lower the signal. A digest of the protocol: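 Mitotic arrest in HepG2 is scored from phospho-histone H3 staining after 72 hr dosing across 0.39–200 uM, with DMSO at 0.5% v/v. Nuclei are identified by Hoechst 33342 and fluorescence intensity is quantified per cell.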

Experiment [14] is described as follows: APR_HepG2_MicrotubuleCSK_72hr: Apredica 72-hour HepG2 Assay for Microtubule CSK Stabilty (AID 2282919). To be noted: HepG2 microtubule cytoskeleton, high-content imaging, actives raise or lower the signal. A digest of the protocol:
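Read-out is tubulin fluorescence intensity from high-content imaging of HepG2 cells, with nuclei identified by Hoechst 33342. Treatment lasts 72 h at 0.39–200 uM, and curves are fitted bidirectionally against the DMSO negative control.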

Experiment [15] in a line: APR_HepG2_P-H2AX_24hr: Apredica 24-hour HepG2 Assay for H2AX Phosphorylation (AID 2282920). To be noted: high-content imaging, actives raise or lower the signal. A digest of the protocol:
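Signal comes from a FITC-labeled secondary detecting phospho-histone H2A.x in fixed HepG2 cells, quantified by automated imaging at 20x. Dosing ran 24 hr across 0.39–200 uM with 0.5% v/v DMSO.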

A short description of experiment [16]: APR_HepG2_StressKinase_24hr: Apredica 24-hour HepG2 Assay for Stress Kinase (AID 2282922). To be noted: HepG2 stress kinase (phospho-c-Jun) imaging, actives raise or lower the signal. The gist of the method: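 HepG2, 24 hr dosing, 0.39–200 uM in duplicate, 0.5% DMSO; formaldehyde fix (3.7%), 0.5% Triton X-100; anti-phospho-c-Jun + Cy3 secondary, Hoechst counterstain; ArrayScan imaging; bidirectional curve fit vs DMSO baseline.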

Experiment [17] is described as follows: APR_HepG2_p53Act_72hr: Apredica 72-hour HepG2 Assay for p53 Activation (AID 2282923).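 Note: average cellular p53 protein immunofluorescence intensity in HepG2 cells.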 To be noted: high-content imaging, actives raise or lower the signal. The gist of the method:
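HepG2 monolayers receive test compounds in duplicate at ten concentrations (0.39 through 200 uM) for 72 hr. They are then formaldehyde-fixed, antibody-labelled for p53, Hoechst-stained and imaged, with activity fitted bidirectionally versus DMSO.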

Experiment [18] is described as follows: APR_HepG2_MitoMass_72hr: Apredica 72-hour HepG2 Assay for Mitochondrial Mass (AID 2282924).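 Note: MitoTracker Red CMXRos stain intensity per cell imaged as mitochondrial mass.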 The settings on record: high-content imaging, actives raise or lower the signal. The gist of the method: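 HepG2, 72 hr cmpd, 10 conc 0.39–200 uM in dup, DMSO 0.5% v/v. MitoTracker Red CMXRos 250 nM 30 min pre-fix; formaldehyde 3.7% fix 30 min RT. HCS imaging, gain/loss fit vs DMSO.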

Experiment [19] is described as follows: APR_HepG2_NuclearSize_72hr: Apredica 72-hour HepG2 Assay for Nuclear Size (AID 2282925). The settings on record: high-content imaging, actives raise or lower the signal. The gist of the method: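 HepG2; cpd 0.39–200 uM, 10 conc, duplicate; 72 h; DMSO 0.5% v/v; fix 3.7% formaldehyde 30 min RT; Triton permeabilization; Hoechst 2 ug/mL; HCS imaging 20x; nuclear diameter; gain/loss fit vs DMSO.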

A short description of experiment [20]: APR_HepG2_StressKinase_72hr: Apredica 72-hour HepG2 Assay for Stress Kinase (AID 2282921). To be noted: HepG2 stress kinase (phospho-c-Jun) imaging, actives raise or lower the signal. The gist of the method:
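Fluorescence intensity of Cy3-tagged anti-phospho-c-Jun antibody, quantified per cell from Hoechst-defined nuclei across six images per well, served as the read-out following 72 h exposure (0.39–200 uM, 0.5% v/v DMSO).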

What is called AC50 is the midpoint of the concentration-response curve, whichever way the signal moves.

Molecules are shown by their SMILES. Active and inactive are the calls of the source. Rule for the calls: active = hit-call score of the fitted dose curve at least 0.9, where 1 is the maximum; inactive = score below 0.9.

On to `CCN(Cc1cccc(S(=O)(=O)O)c1)c1ccc(C(=C2C=CC(=[N+](CC)Cc3cccc(S(=O)(=O)O)c3)C=C2)c2ccccc2S(=O)(=O)[O-])cc1`, for which the compound was classed as inactive in experiment [1], in experiment [2], in [3], in experiment [4], in experiment [5] and in experiment [6]. The compound was called inactive in [7], in experiment [8], in experiment [9], in [10], in experiment [11] and in experiment [12]. Moreover, the call in experiment [13], in [14], in experiment [15], in [16], in [17] and in experiment [18] was inactive. The call in experiment [19] was inactive.
As to `Cc1ccc2oc(CN(Cc3ccccc3)C(=O)Nc3c(F)cc(F)cc3F)c(-c3ccc(Cl)cc3)c2c1`, the compound was called inactive in experiment [1], in [2], in [3], in [4], in [5] and in experiment [6]. The result in experiment [7], in experiment [8], in experiment [9], in [10], in experiment [11] and in experiment [12] was inactive. Further, the compound was classed as inactive in [13], in experiment [14], in [15], in [20], in [16] and in experiment [17]. For the same compound, the outcome in [18] and in [19] was inactive.
As for `CCOC(=O)O[C@H](C)OC(=O)c1ccc2c(c1)cc(C(=O)NC1CCN(C(C)C)CC1)n2Cc1cc(-c2ccc(Cl)s2)on1`, the AC50 is 94.5 µM (active) in experiment [1]; 9.26 µM (active) in experiment [3]; 25 µM (active) in experiment [4]; 10.1 µM (active) in [5]; 44.4 µM (active) in experiment [6]; 167 µM (active) in experiment [7]. Moreover, the AC50 in experiment [8] is 94.5 µM (active); in experiment [10], 8.32 µM (active); in experiment [14], 94.5 µM (active); in experiment [15], 94.5 µM (active). In addition, the compound was classed as inactive in experiment [2], in [9], in experiment [11], in experiment [12], in experiment [16] and in [17]. Besides, the outcome in experiment [18] and in experiment [19] was inactive.
`CCCCOC(=O)CC(CC(=O)OCCCC)(OC(C)=O)C(=O)OCCCC`: the call in experiment [1], in experiment [2], in experiment [4], in [5], in experiment [7] and in experiment [9] was inactive. Moreover, the compound was called inactive in experiment [12], in [15], in experiment [16], in experiment [18] and in experiment [19]. In addition, the half-maximal activity concentration (AC50) in experiment [3] is 27.7 µM (active); in [6], 70.8 µM (active); in [8] it was 53.9 µM (active); in [10], 42.5 µM (active); in experiment [11], 56.2 µM (active); in experiment [14], 43.6 µM (active). The AC50 in experiment [17] is 57.9 µM (active).
For the compound `CN(C)C(=O)C1(N2CCCCC2)CCN(CC[C@@]2(c3ccc(Cl)c(Cl)c3)CN(C(=O)c3ccccc3)CCO2)CC1`, the compound was classed as inactive in [1], in experiment [6], in experiment [12], in experiment [14], in experiment [16] and in experiment [18]. In addition, the half-maximal activity concentration (AC50) in [2] was 20.9 µM (active); in experiment [3], 15.7 µM (active); in experiment [4], 65.2 µM (active); in experiment [5], 13.1 µM (active); in [7], 7.74 µM (active); in [8], 22.9 µM (active). Also, the concentration at half-maximal activity (AC50) in [9] is 67.3 µM (active); in [10] it was 11.4 µM (active); in [11], 12.3 µM (active); in experiment [15] it was 19.6 µM (active); in experiment [17] it was 20.2 µM (active); in experiment [19], 6.79 µM (active).
Regarding `O=C=NCCCCCCN=C=O`, the compound was classed as inactive in experiment [1], in [2], in [3], in [4], in experiment [5] and in [6]. For the same compound, the compound was classed as inactive in experiment [7], in experiment [8], in [9], in experiment [10], in experiment [11] and in [12]. The compound was classed as inactive in experiment [14], in [15], in [16], in experiment [17], in experiment [18] and in experiment [19].

For the origin of these results see PubChem BioAssay (EPA / NIEHS).
